Data on 56 compounds can be found in PubChem BioAssay AID1645853 (Buhrlage Lab, Dana-Farber Cancer Institute and Novartis …, 2021).

SMILES strings stand for the structures. Out of some 47,000 compounds screened, about 2,000 (4.3%) were called active. No stated cut-off is given here; in the data, active means inhibition above about 30%; inactive means the rest. Shown is part of a subset that was picked to be rich in actives.

The experiment deals with Ubiquitin carboxyl-terminal hydrolase 8 (Homo sapiens) (UniProt P40818). Put plainly: blocks human USP8 ubiquitin-rhodamine cleavage (AID 1645853). The following applies: purified USP8, Ub-rhodamine cleavage fluorescence, 30 min; at 20 µM; hits give high values.
Chain of Ubiquitin carboxyl-terminal hydrolase 8 (Homo sapiens) (P40818 whole entry, looked up): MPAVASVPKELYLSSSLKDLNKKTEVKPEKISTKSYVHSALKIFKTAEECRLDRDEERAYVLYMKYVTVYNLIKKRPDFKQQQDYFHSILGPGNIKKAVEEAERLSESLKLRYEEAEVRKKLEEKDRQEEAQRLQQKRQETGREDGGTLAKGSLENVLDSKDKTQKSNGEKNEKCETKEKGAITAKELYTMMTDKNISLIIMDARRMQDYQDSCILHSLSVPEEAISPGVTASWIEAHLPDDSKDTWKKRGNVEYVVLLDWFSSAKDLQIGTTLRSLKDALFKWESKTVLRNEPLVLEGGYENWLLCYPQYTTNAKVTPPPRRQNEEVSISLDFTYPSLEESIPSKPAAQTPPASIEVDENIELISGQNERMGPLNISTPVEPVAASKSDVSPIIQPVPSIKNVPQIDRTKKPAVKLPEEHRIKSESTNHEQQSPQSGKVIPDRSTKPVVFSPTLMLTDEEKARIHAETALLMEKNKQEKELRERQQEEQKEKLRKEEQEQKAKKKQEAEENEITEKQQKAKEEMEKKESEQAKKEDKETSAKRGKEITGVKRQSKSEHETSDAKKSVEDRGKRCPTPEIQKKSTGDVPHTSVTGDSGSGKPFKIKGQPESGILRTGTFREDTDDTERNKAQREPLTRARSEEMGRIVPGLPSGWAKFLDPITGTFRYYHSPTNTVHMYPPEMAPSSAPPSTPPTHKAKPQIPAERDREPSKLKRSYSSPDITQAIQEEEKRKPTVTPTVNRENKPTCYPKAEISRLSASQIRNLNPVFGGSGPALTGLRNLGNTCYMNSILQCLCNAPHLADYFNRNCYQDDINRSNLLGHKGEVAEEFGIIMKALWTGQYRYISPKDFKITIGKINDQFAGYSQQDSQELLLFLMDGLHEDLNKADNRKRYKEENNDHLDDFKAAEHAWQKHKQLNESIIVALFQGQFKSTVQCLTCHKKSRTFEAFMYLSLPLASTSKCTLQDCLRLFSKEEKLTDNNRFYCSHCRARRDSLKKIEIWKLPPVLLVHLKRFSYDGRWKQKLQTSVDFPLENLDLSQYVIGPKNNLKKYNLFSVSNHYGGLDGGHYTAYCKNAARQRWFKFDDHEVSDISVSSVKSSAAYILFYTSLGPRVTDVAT
For the compound `COc1ccccc1NS(=O)(=O)c1ccc2oc(Nc3ccc(Cl)c(C(F)(F)F)c3)nc2c1`, the inhibition (commonly the relative decrease from the control value, in per cent) is -24.6% (inactive).
As for `O=C(Nc1ccc2oc(-c3ccccc3)nc2c1)c1cccc(-n2cnnc2)n1`, the figure is 3.67% (inactive); as for `Cn1nc(C2CCCN(Cc3cc(F)cc(F)c3)C2)c2nccnc21` (stereo unspecified), 32.7% (active); as for `CC1=C(C(=O)Nc2ccccc2)C(c2ccc(OCc3c(Cl)cccc3Cl)cc2)n2ncnc2N1` (stereo unspecified), -1.68% (inactive).
Regarding `Cc1ccc(Cc2nnc(C(=O)NC(C)c3ccccc3)o2)cc1` (stereo unspecified), the inhibition is 0.117% (inactive).
Turning to `CC(C)=CCC(O)C1=CC(=O)c2c(O)ccc(O)c2C1=O` (stereo unspecified), the inhibition was -234% (inactive).
To `Cc1ccnc(SCc2nc(-c3ccc4c(c3)ncn4C)no2)n1` belongs 2.93% (inactive).
In the case of `COc1cccc(CNC(=O)c2ccc3c(=O)nc4c(-c5ccccc5)n[nH]n4c3c2)c1`, the inhibition was 71.8% (active).
As for `Cc1cc(F)ccc1NC(=O)Cc1n[nH]c(Cc2ccccc2)n1`, the inhibition was 2.95% (inactive).
To `Cc1cccc(NC(=O)Cn2c(C)ccc(NC(=O)Nc3cccc(C)c3)c2=O)c1` belongs 26.5% (inactive).
In the case of `Cc1ccc(-n2c3c(c(=O)[nH]c2=O)CN(Cc2ccco2)CN3)cc1`, the inhibition is -10.7% (inactive).
Consider `Cc1ccccc1NC(=O)Cc1csc2nc(-c3ccc(F)cc3)cn12`, for which the inhibition was 85.8% (active).
Take `COc1cccc(CCC(=O)N2CCN(c3cc(C)n4cnnc4n3)CC2)c1`: the inhibition was -8.31% (inactive).
With `O=C(Nc1cccc2ccccc12)N1CCN(Cc2ccc3c(c2)OCO3)CC1`, the inhibition was 61.7% (active).
Turning to `CCc1ccccc1NC(=O)CSc1nnc(-c2ccncc2)o1`, the inhibition was 54.3% (active).
As to `CC1Oc2ccccc2N(Cc2nc(-c3cccc(F)c3)no2)C1=O` (stereo unspecified), the inhibition was -3.17% (inactive).
To `O=C(Cc1ccccc1Cl)Nc1ccc(N2CCOCC2)cc1` belongs 51.8% (active); to `CCCNc1cc(N2CCCC(CCC(=O)N3CCC(C)CC3)C2)ncn1` (stereo unspecified), -110% (inactive); to `COc1cccc(-n2c(=O)c(C(=O)NC(C)c3ccccc3)c(O)c3cccnc32)c1` (stereo unspecified), 81.5% (active).
As for `Nc1cc(C2CCN(C(=O)Cc3ccc(F)cc3)CC2)no1`, the figure is 1.13% (inactive).
As for `Fc1ccc(-n2cc(-c3ccccc3)c3c(NCc4ccco4)ncnc32)cc1`, the figure is 5.27% (inactive); as for `Cc1noc(C2(NC(=O)Cc3ccccc3C)CCCCC2)n1`, -1.15% (inactive).
Take `CCCCCCSc1ncnc2c1sc1nc(-c3ccccc3)c3c(c12)CC(C)(C)OC3`: the inhibition is -5.24% (inactive).
In the case of `COc1cccc(-c2cc3c(=O)n(Cc4nc(-c5ccccc5C)no4)ccn3n2)c1`, the inhibition is 0.201% (inactive).
Take `O=C(c1ccc(N2CCCC2)nn1)N1CCN(c2ccccn2)CC1`: the inhibition is -50.6% (inactive).
Turning to `Cc1cc(Cl)ccc1OCCCC(=O)NCc1ccccn1`, the inhibition is -25% (inactive).
As to `CCc1nnsc1C(=O)N1CCOC(c2cccc(N(C)C)n2)C1` (stereo unspecified), the inhibition is 11.8% (inactive).
To `CCC(Oc1ccccc1)C(=O)NCc1ccc2c(c1)OCO2` (stereo unspecified) belongs -79.7% (inactive).
To `COc1cc(C2CCN(S(=O)(=O)c3cccc(C#N)c3)CC2)on1` belongs -4.99% (inactive); to `CC1CN(C(=O)c2ccc(-n3cccn3)c(C#Cc3ccccn3)c2)CC(C)O1` (stereo unspecified), -93.1% (inactive); to `COc1ccc2c(c1)c(N1CCCC1=O)c(C(=O)NCc1ccccn1)n2C`, -0.85% (inactive).
Turning to `O=C(C1COc2ccccc2O1)N1CCN(c2nc(C(F)(F)F)nc3ccccc23)CC1` (stereo unspecified), the inhibition is 11.8% (inactive).
To `COc1ccc(-c2nc(-c3cccs3)no2)cc1OC` belongs -15.4% (inactive); to `Cc1[nH]c(C)c(S(=O)(=O)NC2CC2)c1-c1nc(C2CC2)no1`, -17.3% (inactive); to `O=C(NCc1ccccc1)c1c(O)c2cnn(Cc3ccccc3)c2[nH]c1=O`, 0.46% (inactive).
To `Cc1nnn(C23CC4CC(CC(C(=O)NC5CCCC5)(C4)C2)C3)n1` belongs 30.1% (active); to `COc1ccc(CNC(=O)CSc2nnc3c4ccccc4nc(-c4ccco4)n23)cc1`, -1.03% (inactive).
To `COc1ccc(CC(=O)Nc2ccc3c(c2)CCC3)cc1S(=O)(=O)N1CCOCC1` belongs 0.366% (inactive); to `Cc1ccccc1-c1nc(-c2cccc(OCC(=O)N3CCOCC3)c2)no1`, 7.89% (inactive).
With `COc1ccc(-c2nc3c(c(=O)c4ccccc4n3C)c(=O)n2CCc2ccc(OC)c(OC)c2)cc1`, the inhibition is 33.9% (active).
To `Nc1c(-c2ccc(Cl)cc2)cnc2c(-c3ccccc3)c(COc3ccccc3)nn12` belongs -0.15% (inactive).
To `O=[N+]([O-])c1ccc(S(=O)(=O)N2CCN(c3nc4ccccc4s3)CC2)cc1` belongs -0.0867% (inactive).
On to `CN1[C@@H](CCC(=O)NCc2ccc(F)cc2)CNC(=O)[C@@H]2[C@H]1CCN2CC1CC1`, for which the inhibition was -6.51% (inactive).
`Cc1cc(C)cc(C(=O)N2CCN(c3nnc4ccccn34)CC2)c1`: the inhibition is -9.4% (inactive).
To `Cc1cc(C)cc(NC(=O)Cn2cnc(-c3nc(C)cs3)c2)c1` belongs -4.24% (inactive).
To `Cc1ccn2cc(-c3ccc(NS(=O)(=O)c4cc(C)c(C)cc4C)cc3)nc2n1` belongs 21.4% (inactive); to `Cc1cc(C)c2nc3c(cc2c1)CN(Cc1ccco1)C(=O)O3`, 75.7% (active).
Consider `Cn1cc(-c2nc(CN3CCCC3Cn3cccn3)cs2)cn1` (stereo unspecified), for which the inhibition is -48.6% (inactive).
As for `CCOC(=O)C1=C(CN2CCN(c3ccccc3OC)CC2)NC(=O)NC1c1cccc(OC)c1OC` (stereo unspecified), the inhibition was -6.79% (inactive).
To `COC(=O)c1cc2c(ccn2C)n1CC(=O)N1CCN(Cc2ccc3c(c2)OCO3)CC1` belongs 22.5% (inactive); to `CC(=O)Nc1ccc(S(=O)(=O)NCc2cn3ccccc3n2)cc1`, -7.51% (inactive); to `Cc1cc(NC(=O)CSc2nccn2-c2ccc([N+](=O)[O-])cc2)no1`, -89.6% (inactive).
Take `COc1cccc(S(=O)(=O)N2CCC(n3cnnc3C3CC3)CC2)c1`: the inhibition is 1.34% (inactive).
Regarding `COc1nc2c(c(-c3ccc[nH]3)c1C#N)Cc1ccccc1-2`, the inhibition was -97.1% (inactive).
`CC1=C(C(=O)Nc2ccccc2)C(c2cccs2)n2ncnc2N1` (stereo unspecified): the inhibition is -32.6% (inactive).
Take `CCc1ccc(C(=O)N2CCN(c3nnc4ccccn34)CC2)cc1`: the inhibition was -1.4% (inactive).
